From PubChem BioAssay come the findings set out here.

Several values for one entry are separate records, joined by “and”; a condition that tells them apart may be missing. Identical values can stand only once. Activity calls are given as the source filed them.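 Rule for the calls, unless noted: active = compounds whose cell count with miR-34 switched on is under 0.7 times the count with it off; inactive = the rest.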

Test [1] is described as follows: sensitizers of A549 cells to miR-34 induction, primary screen, imaging, A549 dox-inducible miR-34, nuclei and caspase counts (AID 1347080). As to conditions: A549 miR-34 inducible, Hoechst nuclei count, 48 h.
Test [2] is described as follows: survival rescue of mitochondrial mutant cells in low glucose, primary screen, MELAS cybrids, Rieske KO mouse fibroblasts, CellTiter-Glo (AID 1508586;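 active = mean z-score across replicates of 1.96 or higher in either the MELAS or the Rieske mutant cell line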;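 note: z relative to plate mean and SD of compound and empty wells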).
Test [3] has as its target NAD(+) hydrolase SARM1 (Homo sapiens) (UniProt Q6SZW1). The experiment in a line: SARM1 TIR NADase inhibitors, cell lysate, NAD-Glo luminescence (AID 1508614;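 active = compound whose remaining NAD level is above about 45 nM, limit read from the data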;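 note: higher remaining NAD means stronger inhibition of SARM1 NADase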). As to conditions: SAM-TIR HEK293T lysate NADase, at 1 µM, stronger effect = higher value.
Test [4] is described as follows: viability rescue of complex I mutant cybrids, primary screen, cell-based, galactose medium, ATP luminescence (AID 1645843;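 active = z-score of at least 1.8 in each of two replicates, scored against plate mean and spread of sample wells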;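 note: positive z means more ATP and so rescue of galactose-driven cybrid death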). As to conditions: complex I mutant cybrid cells, 72 h, stronger effect = higher value.
Test [5] addresses Mitogen-activated protein kinase 7 (Homo sapiens) (UniProt Q13164). The experiment in a line: ERK5 transactivation activators in reporter cells, primary screen, cell-based, HTS (AID 1508626;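 active = luciferase signal above three times the same-plate solvent-only control wells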;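 note: luciferase driven by Gal4-ERK5 fusion binding five Gal4 sites before minimal TATA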). As to conditions: HeLa Gal4-ERK5 transactivation, 18 h, at 5 µM, stronger effect = higher value.
Where [6] appears, read: stronger effect = lower value, cell number ratio, induced over uninduced.
[7] abbreviates: measured here: relative caspase fold change +Dox/-Dox.
[8] abbreviates: measured here: total cells with miR-34 induction, stronger effect = lower value.
Where [9] appears, read: measured here: total cells without miR-34 induction.
Where [10] appears, read: MELAS cybrid survival, CellTiter-Glo 48 h, stronger effect = higher value.
[11] abbreviates: Rieske KO mouse fibroblast survival, CellTiter-Glo 72 h.

Sequence of Mitogen-activated protein kinase 7 (Homo sapiens) (Q13164 whole entry, looked up, the tested form may be a part): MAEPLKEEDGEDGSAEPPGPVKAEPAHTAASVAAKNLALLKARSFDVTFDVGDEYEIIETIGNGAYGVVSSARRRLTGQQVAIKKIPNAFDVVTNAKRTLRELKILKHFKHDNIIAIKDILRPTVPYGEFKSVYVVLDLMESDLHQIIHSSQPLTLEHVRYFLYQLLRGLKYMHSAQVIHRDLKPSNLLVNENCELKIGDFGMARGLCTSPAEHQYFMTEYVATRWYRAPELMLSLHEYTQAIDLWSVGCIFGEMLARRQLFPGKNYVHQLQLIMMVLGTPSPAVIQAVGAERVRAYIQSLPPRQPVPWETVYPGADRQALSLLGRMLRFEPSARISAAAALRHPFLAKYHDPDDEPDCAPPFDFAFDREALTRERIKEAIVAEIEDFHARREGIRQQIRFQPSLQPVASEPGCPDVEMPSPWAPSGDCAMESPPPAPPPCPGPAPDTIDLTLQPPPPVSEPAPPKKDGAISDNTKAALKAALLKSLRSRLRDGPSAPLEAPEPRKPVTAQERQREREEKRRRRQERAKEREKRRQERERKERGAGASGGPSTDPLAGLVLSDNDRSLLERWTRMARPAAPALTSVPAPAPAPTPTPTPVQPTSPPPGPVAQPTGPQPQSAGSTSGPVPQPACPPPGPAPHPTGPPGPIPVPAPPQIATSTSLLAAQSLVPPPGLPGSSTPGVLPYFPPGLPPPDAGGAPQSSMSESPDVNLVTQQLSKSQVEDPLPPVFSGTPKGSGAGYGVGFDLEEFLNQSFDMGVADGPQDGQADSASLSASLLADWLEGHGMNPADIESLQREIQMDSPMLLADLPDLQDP
Sequence of NAD(+) hydrolase SARM1 (Homo sapiens) (Q6SZW1 whole entry, looked up): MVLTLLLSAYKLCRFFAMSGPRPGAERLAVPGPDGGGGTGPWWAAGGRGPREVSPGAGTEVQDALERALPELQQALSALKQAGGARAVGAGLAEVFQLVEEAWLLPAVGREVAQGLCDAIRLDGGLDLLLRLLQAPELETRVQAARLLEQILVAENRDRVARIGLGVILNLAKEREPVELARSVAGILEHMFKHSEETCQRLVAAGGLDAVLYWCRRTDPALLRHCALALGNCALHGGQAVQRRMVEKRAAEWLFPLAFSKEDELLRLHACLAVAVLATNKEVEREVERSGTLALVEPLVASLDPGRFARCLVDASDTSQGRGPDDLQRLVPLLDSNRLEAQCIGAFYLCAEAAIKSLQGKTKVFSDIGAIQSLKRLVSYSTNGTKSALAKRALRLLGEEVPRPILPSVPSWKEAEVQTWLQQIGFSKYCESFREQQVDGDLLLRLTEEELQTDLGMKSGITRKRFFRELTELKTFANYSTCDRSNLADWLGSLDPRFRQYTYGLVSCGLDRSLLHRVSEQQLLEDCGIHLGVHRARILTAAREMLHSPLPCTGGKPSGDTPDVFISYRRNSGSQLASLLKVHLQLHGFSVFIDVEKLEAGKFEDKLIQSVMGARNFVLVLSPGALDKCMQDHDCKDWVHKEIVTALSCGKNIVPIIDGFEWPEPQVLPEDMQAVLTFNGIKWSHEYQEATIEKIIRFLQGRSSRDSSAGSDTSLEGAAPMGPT

Turning to `CC(C)(C(=O)c1cccnc1)c1cccnc1`, the fold change in test [1] (setting [6]) was 0.962 (inactive) and 0.83 (inactive) and 0.921 (inactive); in test [1] (setting [7]), 1.43 and 1.26 and 2.87. Besides, the cell count in test [1] (setting [8]) was 10400 and 8590 and 12100; in test [1] (setting [9]), 10800 and 10300 and 13100. Also, the z-score in test [2] (setting [10]) was 0.55 (inactive); in test [2] (setting [11]), 0.502; in test [4] it was 0.18 (inactive). Besides, the remaining NAD in test [3] was 100 nM (active).

`CCCCCCc1ccc(O)cc1O`: the fold change in test [1] (setting [6]) is 0.901 (inactive); in test [1] (setting [7]) it was 1.55. For the same compound, the cell count stood at 11000 in test [1] (setting [8]) and 12200 in test [1] (setting [9]). Moreover, in test [3], the remaining NAD was 10 nM (inactive). Besides, in test [5], the luciferase signal is 20 AU (inactive).

Regarding `Oc1c(I)cc(I)c2cccnc12`, the fold change in test [1] (setting [6]) is 0.894 (inactive); in test [1] (setting [7]), 1.48. For the same compound, the cell count in test [1] (setting [8]) stood at 10900; in test [1] (setting [9]), 12200. In addition, the remaining NAD in test [3] is 10 nM (inactive). For the same compound, the luciferase signal in test [5] was 16 AU (inactive).

Consider `O=C(O)CCCCC1CCSS1` (centres undefined), for which the fold change is 1.15 (inactive) in test [1] (setting [6]) and 0.668 in test [1] (setting [7]). The cell count in test [1] (setting [8]) came out at 6920; in test [1] (setting [9]), 6020. Further, the remaining NAD in test [3] is 10 nM (inactive).

With `OCc1ccccc1O`, the fold change in test [1] (setting [6]) was 0.861 (inactive); in test [1] (setting [7]), 4.19. Moreover, the values for the cell count in test [1] (setting [8]) and in test [1] (setting [9]) were 10600 and 12400, respectively. Besides, the remaining NAD in test [3] was 10 nM (inactive). The luciferase signal in test [5] is 28 AU (inactive).

Regarding `COc1ccc(C2C(=O)c3ccccc3C2=O)cc1`, the fold change was 0.879 (inactive) in test [1] (setting [6]) and 2.05 in test [1] (setting [7]). Further, the cell count worked out at 11100 in test [1] (setting [8]) and 12700 in test [1] (setting [9]). The remaining NAD in test [3] is 10 nM (inactive). Also, the luciferase signal in test [5] is 172 AU (inactive).

For the compound `CCOC(=O)C1=C(C)NC(C)=C(C(=O)OCC)C1c1ccccc1/C=C/C(=O)OC(C)(C)C`, the results for the fold change in test [1] (setting [6]) and in test [1] (setting [7]) were 0.814 (inactive) and 0.737, respectively. Besides, the figures for the cell count in test [1] (setting [8]) and in test [1] (setting [9]) were 7100 and 8720, respectively. In addition, the z-score in test [2] (setting [10]) is -0.103 (inactive) and 0.874 (inactive); in test [2] (setting [11]) it was 0.213 and 0.0479; in test [4], -1.98 (inactive).

As to `O=C1OC(c2ccc(O)cc2)(c2ccc(O)cc2)c2ccccc21`, the results for the fold change in test [1] (setting [6]) and in test [1] (setting [7]) were 0.823 (inactive) and 1.14, respectively. In addition, the values for the cell count in test [1] (setting [8]) and in test [1] (setting [9]) were 10900 and 13200, respectively. The remaining NAD in test [3] is 10 nM (inactive). Also, the luciferase signal in test [5] is 84 AU (inactive).

Consider `Oc1ccc(Cl)c2cccnc12`, for which the results for the fold change in test [1] (setting [6]) and in test [1] (setting [7]) were 0.902 (inactive) and 0.654, respectively. Also, the cell count stood at 10900 in test [1] (setting [8]) and 12000 in test [1] (setting [9]). Further, in test [3], the remaining NAD was 10 nM (inactive). Besides, in test [5], the luciferase signal was 60 AU (inactive).

As for `COc1ccc(CN(CCN(C)C)c2ncccn2)cc1`, the results for the fold change in test [1] (setting [6]) and in test [1] (setting [7]) were 0.86 (inactive) and 3.03, respectively. Further, the cell count in test [1] (setting [8]) turned out to be 11900; in test [1] (setting [9]), 13800. Besides, the remaining NAD in test [3] was 10 nM (inactive). The luciferase signal in test [5] is 60 AU (inactive).

Consider `CC1CCC(NC(=O)N(CCCl)N=O)CC1` (centres undefined), for which the fold change in test [1] (setting [6]) is 0.814 (inactive); in test [1] (setting [7]), 5.15. For the same compound, the values for the cell count in test [1] (setting [8]) and in test [1] (setting [9]) were 9380 and 11500, respectively. The remaining NAD in test [3] is 10 nM (inactive). Further, the luciferase signal in test [5] is 44 AU (inactive).

Turning to `CO[C@@]1(NC(=O)C(C(=O)O)c2ccc(O)cc2)C(=O)N2C(C(=O)O)=C(CSc3nnnn3C)CO[C@@H]21` (some centres undefined), the fold change in test [1] (setting [6]) was 0.852 (inactive); in test [1] (setting [7]), 0.729. For the same compound, the cell count came to 11300 in test [1] (setting [8]) and 13300 in test [1] (setting [9]). For the same compound, the remaining NAD in test [3] is 10 nM (inactive). In test [5], the luciferase signal was 32 AU (inactive).
